# From PubChem BioAssay
# An excerpt weighted towards active compounds, which were near 3.6% of everything screened.
# LGR2 inh = inhibitors of bursicon-induced Drosophila LGR2 receptor cAMP signaling. HEK293 LGR2, CRE-luciferase, bursicon-stimulated, 4 h. inhibition, % at 9.99 µM. 380,000 compounds, 0.35% hits. AID 720647;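 active = drop in luminescence signal, shown as inhibition above about 50% in the replicate tests, limit read from the data, passing the limit was not always enough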;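 also: agonist challenge used bursicon conditioned medium at about half maximal strength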
# CF NFkB block = inhibitors of cystic fibrosis induced NF-kB; KKLEB NF-kB-GFP reporter, PAF-induced, GFP fluorescence overnight; 360,000 compounds, 0.86% hits; inhibition, % at 5 µM;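 active = at least 50% inhibition at 5 µM, scaled per plate between neutral and stimulator controls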;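 also: PAF is a Pseudomonas aeruginosa culture filtrate used as stimulus; plate controls were PAF-stimulated DMSO wells for no effect and unstimulated DMSO wells for full effect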
# KKLEB tox = CF airway cell cytotoxicity counter-screen. KKLEB CF airway cells viability, ATPlite luminescence, overnight; hits give low values; cells stimulated with P. aeruginosa culture filtrate. activity change (cytotoxicity), % at 5 µM. 360,000 compounds, 0.36% hits. AID 602141;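 active = corrected activity change at or below -50% at 5 µM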
# HSP90 refold inh = HSP90 refolding inhibition in rabbit reticulocyte lysate | luciferase refolding luminescence, 3 h | inhibition, % at 5.6 µM | 290,000 compounds, 0.91% hits | AID 1789;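 active = inhibition above the screen-wide mean plus 3 SD, computed separately per campaign, cut at about 16% in these data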;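 also: 0% = DMSO wells and 100% = 60 µM geldanamycin wells; inhibitors lower the luminescence because luciferase stays unfolded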
# Mdm2 MdmX PPI = disrupts the human Mdm2-MdmX interaction. AID 485346. inhibition, % at 8 µM. SaOS-2 split-luciferase Mdm2/MdmX complementation, luminescence. 330,000 compounds, 3% hits;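 active = inhibition of at least 50% at 8 µM in the primary screen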
# Target sequence (O15151 whole entry, looked up): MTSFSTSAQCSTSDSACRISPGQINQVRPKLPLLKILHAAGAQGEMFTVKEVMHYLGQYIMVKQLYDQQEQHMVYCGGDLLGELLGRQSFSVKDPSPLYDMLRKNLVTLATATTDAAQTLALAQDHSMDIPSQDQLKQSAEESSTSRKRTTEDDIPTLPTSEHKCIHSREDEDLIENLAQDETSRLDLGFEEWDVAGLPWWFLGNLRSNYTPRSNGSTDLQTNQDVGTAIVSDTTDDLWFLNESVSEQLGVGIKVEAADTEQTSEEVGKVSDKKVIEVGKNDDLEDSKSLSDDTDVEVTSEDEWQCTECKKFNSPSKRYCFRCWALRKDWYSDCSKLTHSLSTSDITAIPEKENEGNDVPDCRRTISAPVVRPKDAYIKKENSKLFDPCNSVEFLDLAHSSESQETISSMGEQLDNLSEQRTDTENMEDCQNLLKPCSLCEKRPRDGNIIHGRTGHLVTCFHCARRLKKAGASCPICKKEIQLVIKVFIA
# Target sequence (Q00987 whole entry, looked up): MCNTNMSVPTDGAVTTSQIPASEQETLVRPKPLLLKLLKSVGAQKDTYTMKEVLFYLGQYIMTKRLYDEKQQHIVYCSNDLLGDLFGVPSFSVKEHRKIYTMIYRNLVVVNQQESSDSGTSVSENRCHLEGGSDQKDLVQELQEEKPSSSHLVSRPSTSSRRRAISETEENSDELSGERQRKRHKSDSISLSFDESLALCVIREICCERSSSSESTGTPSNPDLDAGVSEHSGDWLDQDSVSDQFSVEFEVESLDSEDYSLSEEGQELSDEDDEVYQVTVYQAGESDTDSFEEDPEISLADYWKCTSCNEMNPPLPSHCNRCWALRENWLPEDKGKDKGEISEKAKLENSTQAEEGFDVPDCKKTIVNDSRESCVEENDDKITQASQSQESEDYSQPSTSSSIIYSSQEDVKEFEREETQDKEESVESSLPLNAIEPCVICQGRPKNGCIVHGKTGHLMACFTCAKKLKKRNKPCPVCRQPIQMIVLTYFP
# Peg3 prom inh = inhibitors of Peg3 promoter; HeLa PEG-Prom luciferase reporter, luminescence, overnight; inhibition, % at 20 µM; 360,000 compounds, 1.7% hits;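 active = inhibition of at least 50% at 20 µM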
# Mdm2 MdmX conf = confirmation of human Mdm2/MdmX interaction inhibitors; shares compounds with Mdm2 MdmX PPI; Mdm2-MdmX binding, luminescent assay; inhibition, % at 8 µM; 10,000 compounds, 55% hits; in the data active = inhibition above about 40%
# FLuc counter = full-length luciferase inhibition in Mdm2/MdmX counter-screen; AID 504607; 6,200 compounds, 77% hits; inhibition, % at 8 µM; SaOS-2 full-length luciferase counterscreen, luminescence; shares compounds with Mdm2 MdmX PPI;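 active = mean inhibition at 8 µM reaching about 37%, which flags the compound as non-specific, limit read from the data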;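 also: p53-null SaOS-2 cells with luciferase driven by a doxycycline-inducible promoter; compound on cells about two nights before reading with doxycycline added after day one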
# Starred values were filed as active, the others as inactive; / = no result given.
SMILES,LGR2 inh,CF NFkB block,KKLEB tox,HSP90 refold inh,Mdm2 MdmX PPI,Peg3 prom inh,Mdm2 MdmX conf,FLuc counter
COCCNC(=O)C[C@H]1CC[C@H](NS(=O)(=O)c2ccc(C)cc2)[C@H](CO)O1,-28,/,/,/,/,/,/,/
CC(=O)N1CCc2cc(S(=O)(=O)N3CCOCC3)ccc21,/,-12,13,13,-3,8,/,/
N#C[C@H]1[C@@H](c2ccccc2C2=CCCCC2)[C@H](CO)N1S(=O)(=O)c1ccccc1,4,/,/,/,/,/,/,/
CC(C)(C)c1ccc(C2CC2C(=O)N/N=C\c2ccc[nH]2)cc1 (stereo unspecified),4,58*,-42,0,84*,-8,73*,31
CCCn1nc(C(=O)Nc2nnc(C3CC3)s2)c2ccccc2c1=O,-1,7,-9,/,-12,8,/,/
O=C1/C(=C\c2ccc(O)cc2)SC(=S)N1Cc1ccccc1,-26,6,6,-5,36,4,/,/
Cc1cc(C(=O)N2CC=C(c3ccccc3)CC2)c2ccccc2n1,-16,31,-4,/,55*,-6,74*,65*
COc1cc(NC(=O)CSc2nc(C3CC3)nc3ccccc23)cc(OC)c1,-14,42,-32,0,54*,99*,-19,/
O=C(NCCN1CCOCC1)c1ccc(Cl)c(Cl)c1,4,0,-3,0,11,-9,/,/
O=C(Nc1nnc(-c2ccc3c(c2)CCCC3)o1)c1ccc(Cl)cc1Cl,1,-5,-8,6,51*,24,25,/
COc1cccc(C2CC(c3c(-c4ccccc4)c4cc(Cl)ccc4[nH]c3=O)=NN2S(C)(=O)=O)c1OC (stereo unspecified),/,6,-2,2,50*,42,32,69*
C[C@@H]1CN([C@H](C)CO)C(=O)c2cc(NC(=O)CCCN(C)C)ccc2O[C@@H](C)CCCCO[C@H]1CN(C)C(=O)CCCN(C)C,1,/,/,/,/,/,/,/
O=C(c1ccccc1)c1cccc2ccccc12,-6,10,-13,/,/,24,/,/
Fc1ccc(-c2csc3ncnc(N4CCc5ccccc5C4)c23)cc1,17,24,-8,4,51*,23,27,/
C[C@H]1CN([C@@H](C)CO)C(=O)c2cccc(NC(=O)c3nc4ccccc4s3)c2O[C@@H]1CN(C)S(=O)(=O)c1cn(C)cn1,-10,/,/,/,/,/,/,/
O=[N+]([O-])c1cccc(-c2nc(-c3ccccn3)no2)c1,46,-23,9,6,-78,-49,/,/
COc1ccc(/C=C/C(=O)c2c(C)cc(C)[nH]c2=O)c2ccccc12,0,9,-4,3,5,5,/,/
O=C(CCCCCCC(=O)Nc1ccccc1)NO,-17,/,/,/,50*,-116,34,/
O=C(Nc1cccc(-c2nc3ccccc3[nH]2)c1)c1cccc(NC(=O)c2ccco2)c1,/,38,-59*,3,100*,104*,29,56*
CCNc1ccc(Br)cc(C(=O)/C=C/c2ccc(Cl)cc2)c1=O,/,1,-11,-1,9,33,/,/
CCNC(=O)C[C@H]1CC[C@@H]2[C@@H](COc3ccc(NC(=O)Nc4ccccc4Cl)cc3C(=O)N2C)O1,-23,/,/,/,/,/,/,/
COc1ccccc1N(Cc1ccccc1)S(=O)(=O)c1cccc(C(=O)Nc2ncccc2C)c1,-12,-15,13,/,16,4,/,/
Cc1ccc(Sc2ncnc3onc(C)c23)c(C)c1,28,17,-2,0,/,0,/,/
CN1C[C@H]2[C@@H](c3ccccc31)[C@H](CO)N2Cc1ccccc1,-4,/,/,/,/,/,/,/
O=c1[nH]c(=O)n(Cc2ccco2)c2c1C(C(F)(F)F)(C(F)(F)F)N=C(CCC1CCCCC1)N2,/,21,-19,9,62*,44,88*,40*
SMILES,LGR2 inh,CF NFkB block,KKLEB tox,HSP90 refold inh,Mdm2 MdmX PPI,Peg3 prom inh,Mdm2 MdmX conf,FLuc counter
Clc1ccc2c(c1)CCc1cccnc1C2=C1CCNCC1,/,/,/,-1,61*,/,36,/
Clc1cc2cccnc2c2ncccc12,-6,-36,-12,/,77*,50,81*,32
COc1ccc(-c2cc(C(F)F)n3ncc(C(=O)Nc4cc(C)on4)c3n2)cc1,6,-20,-12,-9,59*,2,12,/
CCOc1ccc2nc(N(CCN(C)C)C(=O)/C=C/c3cccs3)sc2c1,/,23,-5,1,65*,-7,31,/
COc1ccccc1C1C(C(C)=O)=C(C)N=c2s/c(=C\c3cc(OC)c(OC)c(OC)c3)c(=O)n21 (stereo unspecified),/,18,7,2,58*,25,41*,50*
Cc1ccc(N2CC(C(=O)N(C)CC(=O)Nc3ccc(Cl)c(C(F)(F)F)c3)CC2=O)cc1 (stereo unspecified),-12,23,-9,/,59*,32,44*,66*
C[C@H]1CN([C@@H](C)CO)C(=O)c2cccc(NC(=O)CCCCCC(=O)Nc3ccccc3N)c2O[C@H]1CN(C)S(=O)(=O)c1ccc(Cl)cc1,2,/,/,/,/,/,/,/
CC1(C)CC(N=Cc2c(O)n(Cc3ccc4c(c3)OCO4)c(=O)c3ccccc23)CC(C)(C)N1,28,5,-9,-1,93*,82*,40,69*
CC(C)CC#Cc1ccc2c(c1)O[C@@H](CN(C)C(=O)c1cnccn1)[C@H](C)CN([C@@H](C)CO)S2(=O)=O,6,/,/,/,/,/,/,/
COc1ccc(NS(=O)(=O)c2cc(NC(=O)c3ccc(=O)[nH]n3)ccc2C)cc1,-8,-11,0,/,52*,26,46*,65*
O=C(N[C@H]1CC[C@H](CC(=O)N2CCCCC2)O[C@H]1CO)c1cccc(F)c1,-12,/,/,/,/,/,/,/
O=C(C[C@H]1C[C@@H]2c3cc(NC(=O)Nc4ccccc4F)ccc3O[C@@H]2[C@@H](CO)O1)NCc1ccc(Oc2ccccc2)cc1,12,/,/,/,/,/,/,/
Cc1ccc(N2C(=O)c3cccc4c(N5CCN(C)CC5)ccc(c34)C2=O)c2cccnc12,/,/,/,-4,66*,/,65*,57*
